# Laboratory results taken from the OligoGym collection.
# Biological target: SLC10A3
# Experiment: pooled miR-30 sensor sort-seq; sequence = guide strand
# Conditions: shRNA
# Also: reference of the scale not given here.
row,Sequence,sensor-assay potency score (higher = more potent)
1,TTGATGCAGAAGTCTCTCCGCT,-0.433
2,TCTCCAATGCTCAAGTAGCGGC,-0.783
3,TTAAGGGACCTGTGCCACCACC,-1.35
4,TAGTGCATGAGAACTTTGGTGG,0.0901
5,TCTTCAGCAGGTGAGACCTTGA,-0.622
6,TTTTCTGAGTGCATAGTGCATG,-0.554
7,TTCAGCAGGTGAGACCTTGATG,-1.03
8,TTGGGTTTTCCGAGAAGTGGGC,0.0759
9,TAGAGGATTGGGTTTTCCGAGA,-0.917
10,TCAAACTCCATCACAGAGCCAT,-0.169
11,AAAGATAAGAGGCAGGAGCAGG,-0.888
12,TCTTGATGGTCAGCACCTCTGT,-1.25

# Biological target: SLC10A7
# Experiment: as above
# Conditions: shRNA
row,Sequence,sensor-assay potency score (higher = more potent)
1,TAAAAGCATAAAACTCAGCTGG,-0.225
2,TTACTTACCAAAAAACTTCCAA,0.24
3,AACAGTATGAGAACAAGGCTGA,0.508
4,TATTGTTGCAACAGCAATGTAG,0.00955
